In PubChem BioAssay AID1851 (National Center for Advancing Translational Sciences (NCATS), 2009) one finds AC50 and activity, negative = inhibition data, which are given here for 63 compounds.

Out of some 16,000 compounds screened, about 2,600 (16%) were called active. Another 20% or so got no clear call; they are omitted. Only a sample is shown. Unmarked numbers belong to inactive results. The call rests on the fitted dose curve; in most records, active means well fitted curve in the direction sought with a large enough effect; inconclusive means small, poorly fitted or top-dose-only effect, or effect the other way; inactive means no such curve, though single readings can be large or run the other way.

Broadly, the AC50 is the concentration giving half of the maximal activity seen.
On the % scale 0 is the no-effect control and ±100 the full control effect.

The experiment deals with Cytochrome P450 2D6 (Homo sapiens) (UniProt P10635). Nature of the experiment: Cytochrome panel assay with activity outcomes. Conditions: recombinant CYP, pro-luciferin dealkylation, luminescence, p450-cyp2d6; series mostly up to 57.1 µM.
Cytochrome P450 2D6 (Homo sapiens), sequence (P10635 whole entry, looked up): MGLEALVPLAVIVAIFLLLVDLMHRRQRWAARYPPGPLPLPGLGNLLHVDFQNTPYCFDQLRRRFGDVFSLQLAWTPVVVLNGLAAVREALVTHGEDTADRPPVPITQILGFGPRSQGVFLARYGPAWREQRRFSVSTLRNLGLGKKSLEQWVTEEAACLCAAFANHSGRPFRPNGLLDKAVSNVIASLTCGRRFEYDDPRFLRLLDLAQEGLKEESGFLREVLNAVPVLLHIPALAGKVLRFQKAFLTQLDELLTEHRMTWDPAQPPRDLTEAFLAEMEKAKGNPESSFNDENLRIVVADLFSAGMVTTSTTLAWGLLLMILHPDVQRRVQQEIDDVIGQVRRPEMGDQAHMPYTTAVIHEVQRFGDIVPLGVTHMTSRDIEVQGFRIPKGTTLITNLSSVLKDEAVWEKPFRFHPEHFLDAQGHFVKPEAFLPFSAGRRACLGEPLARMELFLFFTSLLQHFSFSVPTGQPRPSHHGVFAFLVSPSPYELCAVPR
With `CCNC(=S)N1CCC(NC(=O)C2CCCCC2)CC1`, the AC50 result was “inactive”. On the same count and under the same terms, in the case of `COc1ccccc1N/C(=N/S(=O)(=O)c1ccc(C)cc1)c1ccc(Cl)cc1` it was “inactive”; in that of `COc1cc2c(cc1OC)C(c1ccc(N)cc1)=NNC(=O)C2`, “inactive”; in that of `O=C(Oc1ccccc1)N1CCC2(CC1)CCN(c1ccccn1)CC2`, “inactive”. `CO[C@H]1COC(=O)CCC[C@H](C)[C@@H](OC)COC(=O)C/C=C\[C@@H]1C`: the activity, negative = inhibition is -0.797% [at 11.4 µM]. For the compound `O=[N+]([O-])c1cc(/C=N/O)ccc1SCc1ccccc1`, the AC50 result was “inactive”. Turning to `CCOc1cc(-c2noc(N)c2C#N)cc(OCC)c1OCC`, the AC50 entry was “inactive”. Same read-out and setting: with `N#Cc1cc2nc(O)c(O)nc2cc1[N+](=O)[O-]` the entry was “inactive”; with `COC(=O)c1cc(OC)c(OC)cc1NC(=O)CSc1ccccc1`, “inactive”; with `O=[N+]([O-])c1cccnc1N1CCOCC1`, “inactive”. Same read-out and setting: with `CCOC(=O)CSc1nc2ccccc2c(=O)n1CC1CCC(C(=O)NCc2ccco2)CC1` (stereo not drawn) the entry was “inactive”.

For `CC(=O)c1ccc(-n2nnnc2SCC(=O)Nc2cccc(NC(=O)c3ccco3)c2)cc1`, the AC50 entry is “inactive”. For `COc1ccc([C@@H]2Sc3ccccc3N(CCN(C)C)C(=O)[C@@H]2OC(C)=O)cc1`, the AC50 result was “inactive”. Take `Cc1ccc(OCC(=O)NNC(=O)CCc2ccccc2)cc1`: the AC50 entry is “inactive”. For the compound `CN1Cc2c(C(=O)OC(C)(C)C)ncn2-c2ccsc2C1=O`, the AC50 result is “inactive”. As to `COc1cccc(/C=N\NC(=O)C2C(=O)NCC2c2ccccc2)c1O` (stereo not drawn), the AC50 entry was “inactive”.

`CSC1=N/C(=C\c2ccc3c(c2)OCO3)C(=O)S1`: the AC50 result is “inactive”. The same measure, in the same setting: in the case of `CCC(CC)C(=O)NCCN1CCN(C(=O)C(CC)CC)CC1` it was “inactive”; in that of `Cc1ccc(OCC(=O)Nc2ccc(Cl)cc2)c(-n2nc3ccccc3n2)c1`, “inactive”; in that of `CS(=O)(=O)N1CCC2(CCN(C(c3ccccc3)c3ccccc3)CC2)CC1`, 3.16 µM (active).

For `CCCCC1(C)NC(=O)c2c(C)sc(C(=O)OCC)c2N1` (stereo not drawn), the AC50 entry is “inactive”. Still for that read-out and setting: in the case of `CCOc1cccc(OCCCNCCCOC)c1` it was 11.2 µM (active); in that of `COc1cnc(NS(=O)(=O)c2ccc(N)cc2)nc1`, “inactive”; in that of `Cc1ccc(C(=O)N2CCN(c3ccc(C(F)(F)F)cn3)CC2)cc1`, “inactive”.

For `CCOC(=O)N/N=C1/C[C@@H](O)[C@@H](O)[C@@H]2[C@@H]3C(=O)N(C4CCCCC4)C(=O)[C@H]3CC[C@H]12`, the activity, negative = inhibition is -11.9% [at 11.4 µM].

As to `CC(=O)CC(=O)[C@@]1(O)CC[C@@H]2[C@@H]3C=C(C)C4=CC(=O)CC[C@@H]4[C@H]3CC[C@]21C`, the activity, negative = inhibition is 1.91% [at 25.6 µM]. As to `CS(=O)(=O)N1CCC2(CCN(c3cccc(-c4ccccc4)c3)CC2)CC1`, the AC50 entry was “inactive”. On the same count and under the same terms, with `CN(C)/C=N/c1ncc(C(=O)c2ccc3ccccc3c2)s1` the entry was “inactive”; with `CCN1CCc2nc(N)oc2CC1`, “inactive”; with `O=C(NNC(=S)Nc1ccccc1)c1ccco1`, “inactive”. The same measure, in the same setting: in the case of `Cc1onc(C(=O)/C=C/N(C)C)c1C(=O)Nc1nccs1` it was “inactive”; in that of `Cc1[nH]nc(-c2ccc(OCc3cnn(-c4ccccc4)c3)cc2O)c1Oc1ccc(F)cc1`, 7.08 µM (active). Still for that read-out and setting: in the case of `Cc1nc2cnc(Nc3ccccc3)nc2n(CCc2ccccc2)c1=O` it was “inactive”; in that of `O=C(c1ccc(C(F)(F)F)cc1)c1c[nH]c(C(=O)NCCCn2ccnc2)c1`, 2.51 µM (active). As for `O=C1C2=C(NC(=S)NC2c2ccc(Cl)cc2)NC(c2ccc(Cl)cc2)N1c1ccc(Cl)cc1` (stereo not drawn), the AC50 was 15.8 µM (active). Consider `COc1ccc(-c2c(C)oc3c(CN4CCN(CCO)CC4)c(O)ccc3c2=O)cc1OC`, for which the AC50 entry was “inactive”.

With `COC(=O)c1ccc(Oc2nc(N(C)C)nc(N3CCOCC3)n2)cc1`, the AC50 entry is “inactive”. Turning to `COc1ccc(/C(O)=C2/C(=O)C(=O)N(Cc3cccnc3)C2c2ccco2)cc1OC` (stereo not drawn), the AC50 entry was “inactive”. Same read-out and setting: with `CSC1=N/C(=C\c2ccc(C)cc2)C(=O)S1` the entry was “inactive”. Still for that read-out and setting: in the case of `O=C(O)/C=C/c1cn(-c2ncc(C(F)(F)F)cc2Cl)c2ccccc12` it was “inactive”. On the same count and under the same terms, with `CC1CN(C(=O)CN2C(=O)NC3(CCCCCC3)C2=O)CC(C)O1` (stereo not drawn) the entry was “inactive”. As for `C[C@@]1(O)CCOC(=O)C1`, the AC50 result is “inactive”. Regarding `CCCCN1C(=O)CCC(C(=O)O)C1c1ccccc1` (stereo not drawn), the AC50 result was “inactive”. For the compound `C/C(=N/S(=O)(=O)c1ccc(Cl)c(Cl)c1)OCC(C)(C)C`, the activity, negative = inhibition is 8.65% [at 11.4 µM].

`Cc1ccc(OC(=O)N2CCOCC2)cc1`: the AC50 result was “inactive”. On to `NS(=O)(=O)c1cc2c(cc1Cl)N[C@@H](CC1CCCC1)NS2(=O)=O`, for which the activity, negative = inhibition is -1.3% [at 25.6 µM].

Turning to `c1ccc(N2CCN(CCCOc3ccc4c(c3)OCO4)CC2)cc1`, the AC50 was 0.126 µM (active). Regarding `Cc1cc(NC(=O)c2c([N+](=O)[O-])cnn2C)no1`, the AC50 entry is “inactive”. The same measure, in the same setting: with `Cn1c(=O)n(CC#N)c2ccccc21` the entry was “inactive”. On the same count and under the same terms, in the case of `CCNc1ncc2nc(-c3ccccc3)c(=O)n(CCc3ccccc3)c2n1` it was 10 µM (active); in that of `Cc1ccc(C2C(C(=O)c3ccco3)=C(O)C(=O)N2c2nnc(C)s2)cc1` (stereo not drawn), “inactive”. Regarding `CN(C)C(=O)c1ccc(-c2nc(Nc3ccccc3)c3ccccc3n2)cc1`, the AC50 entry was “inactive”. As to `CC(C)CC(=O)N1CCC(O)(CS(=O)(=O)Cc2ccc(Cl)cc2)CC1`, the AC50 result was “inactive”. Still for that read-out and setting: in the case of `COCCn1c(=O)c(-c2cccc(C#N)c2)nc2cnc(N3CCOCC3)nc21` it was “inactive”. On the same count and under the same terms, in the case of `Fc1ccc(C2CC(c3ccco3)=NN2c2ccccc2)cc1` (stereo not drawn) it was 8.91 µM (active); in that of `Cc1cccc(CNc2ccnc(-c3ccccc3Cl)n2)c1`, 15.8 µM (active); in that of `Cn1cccc1C(=O)N1CCC[C@@]2(CCN(c3ccccn3)C2)C1`, “inactive”. As for `N#Cc1cccc(-c2nc(NCc3ccccc3)c3ccccc3n2)c1`, the AC50 is 10 µM (active). Consider `Oc1ccccc1-c1nnc(-c2ccc(C(F)(F)F)cc2)o1`, for which the AC50 result is “inactive”.

As for `NC(=O)NC(=O)Nc1ccccc1Cl`, the AC50 entry is “inactive”.

Regarding `Cn1cnc([N+](=O)[O-])c1SCC(=O)O`, the activity, negative = inhibition is -1.18% [at 11.4 µM].

For `COc1ccc(Cl)cc1N=Nc1ncc[nH]1`, the AC50 is 2.51 µM (active). Still for that read-out and setting: in the case of `O=C(OCC1CC(c2ccccc2)=NO1)c1ccc(Cl)cc1` (stereo not drawn) it was “inactive”.
